Bioassay records: PubChem, several laboratories
Arbovirus anti = arbovirus infection inhibition | actives 0.37% (n = 200,000) | inhibition, % at 10 µM | arbovirus infection cell-based antiviral screen; in the data active = inhibition above about 30%
Mcl1 Bid PPI = disrupts binding of human Mcl-1 to Bid peptide; actives 0.97% (n = 220,000); TR-FRET Mcl-1/Bid-Dy647 peptide binding, 1536-well; inhibition, % at 21.7 µM; Q07820;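 active = compounds that cut the binding signal by more than half at the single screening dose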;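 note: His-tagged Mcl-1 with europium anti-His antibody binding Bid BH3 peptide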
Mcl-1 Bim block = human Bim-Mcl-1 interaction inhibition; Bead-based flow cytometry, Bim peptide-Mcl-1 binding; inhibition, % at 10 µM; actives 0.1% (n = 190,000); AID 1009; in the data active = inhibition above about 40%
Mcl1-Noxa inh = Mcl-1/Noxa interaction inhibition; inhibition, % at 21.7 µM; actives 1.5% (n = 220,000); AID 1022; TR-FRET Mcl-1/Noxa peptide binding, 2 h;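 active = compounds that cut the protein-peptide binding signal by more than 50% relative to plate controls in a single-dose test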;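 note: His-tagged Mcl-1 with rhodamine Noxa BH3 peptide and terbium anti-His antibody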
14-3-3 Bad inh = disrupts binding of bovine 14-3-3 zeta to phospho-Bad peptide; inhibition, % at 21.7 µM; P63103; actives 0.71% (n = 220,000); TR-FRET 14-3-3zeta/Dy647-pBad peptide displacement, 1 h; AID 781;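 active = inhibition above about 70%, limit read from the data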
Target sequence (P63103 whole entry, looked up): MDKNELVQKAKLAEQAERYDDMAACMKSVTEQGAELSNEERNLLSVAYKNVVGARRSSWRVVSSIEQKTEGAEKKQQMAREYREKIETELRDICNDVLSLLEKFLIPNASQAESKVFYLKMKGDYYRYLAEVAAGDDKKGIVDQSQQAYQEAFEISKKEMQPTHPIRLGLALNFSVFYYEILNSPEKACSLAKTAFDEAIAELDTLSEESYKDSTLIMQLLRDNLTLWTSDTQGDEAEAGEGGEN
Numbers stand for hits; – = inactive; · = not tested or not shown; [ ] = remark or other dose. This is a sample that favours compounds with a hit; in the whole collection about 3% have one here.

SMILES | Arbovirus anti | Mcl1 Bid PPI | Mcl-1 Bim block | Mcl1-Noxa inh | 14-3-3 Bad inh
O=C1C(c2ccncc2)=C(O)c2ccccc21 | – | – | – | – | –
O=C1N=c2ccccc2=C1c1sc(Nc2ccc(O)cc2)nc1O | 36 | – | – | 83 | 83
O=C(CSc1nnc(-c2ccncc2)o1)NCc1ccccc1Cl | – | 100.8 | – | – | –
O=C(CSc1nnc(-c2ccncc2)o1)NCc1ccccc1 | – | – | – | – | –
CC(C)c1ccc2c(c1)[C@H]1OCC[C@H]1[C@@H](c1cccs1)N2 | – | – | – | – | –
CCCCC(=O)Nc1ccccc1N1CCOCC1 | – | – | – | – | –
Cc1cc([N+](=O)[O-])c(C)cc1-c1ccc(/C=N/NC(=O)Cn2nnnc2N)o1 | – | 53 | – | 55 | 88
Cc1cc(-c2cc(-c3ccc(Cl)cc3)nc(N)c2C#N)co1 | – | – | – | 67 | –
O=C(c1cnccn1)N(Cc1cccs1)C1(C(=O)NC2CCCC2)CCCCC1 | – | – | – | – | –
CC(C)c1ccc(C(CC(=O)O)NC(=O)c2cccs2)cc1 (centres undefined) | – | – | – | – | –
S=c1[nH]nc(-c2cccnc2)n1/N=C/c1ccc(Br)s1 | – | – | – | – | –
O=[N+]([O-])c1cccc(N/N=C/c2cccc3ccccc23)c1 | – | – | – | 59 | –
Cc1cnc(C)c(N2CCC(C(=O)NCc3cccs3)CC2)n1 | – | – | – | – | –
Cc1ccc(C)c(NS(=O)(=O)c2ccc3[nH]c(=O)oc3c2)c1 | – | – | – | 58.8 | –
CC1(C)C2CCC(C2)C1(C)NC(=O)CN1CCN(Cc2ccccc2)CC1 (centres undefined) | – | – | – | – | 72.3
Cc1nn(Cc2ccc(F)cc2)c2sc(C(=O)Nc3ccc(N4CCOCC4)cc3N3CCOCC3)cc12 | – | – | – | 75.7 | –
CC(C)CN(C(=O)COC(=O)c1cc2c(s1)CCC2)C1CCS(=O)(=O)C1 (centres undefined) | – | – | – | 55.4 | –
Cc1ccc(CNC(=O)c2cnccn2)cc1 | – | – | – | – | –
CC(C)(C)NC(=O)c1oc2ccccc2c1COc1ccccc1 | – | – | – | – | –
COc1ccc(Nc2ccc(S(=O)(=O)N3CCCCC3)cc2[N+](=O)[O-])cc1 | – | – | – | – | 85.4
O=C(Nc1ccccc1)c1ccc2ccccc2n1 | – | – | – | – | 80
O=C(N/N=C/c1cccc([N+](=O)[O-])c1)c1cc2c(ccc3ccccc32)o1 | – | 82 | – | – | –
CCOc1ccc2nc(NC(=O)C3CCCN(S(=O)(=O)c4cccc5nonc45)C3)sc2c1 (centres undefined) | – | 59.4 | – | – | –
Oc1ccc(Cl)cc1-c1cc(-c2ccccc2)n[nH]1 | 32.8 | – | – | – | –
Cc1cc(N)ccc1-n1c(C)ccc1C | – | – | – | – | –
SMILES | Arbovirus anti | Mcl1 Bid PPI | Mcl-1 Bim block | Mcl1-Noxa inh | 14-3-3 Bad inh
Cc1cc(C)c(S(=O)(=O)ON2C(=O)c3ccccc3C2=O)cc1C | – | – | – | 72.3 | –
COc1ccc(CN(C)CC(=O)NC(C)c2ccccc2)c(OC)c1 (centres undefined) | – | 56 | – | – | –
CC(C)(C)c1cc(NCc2ccccn2)n2ncc(-c3ccccc3)c2n1 | · | – | · | – | –
O=C1CCCC2=C1C(c1cccs1)Nc1ccc3ncccc3c12 (centres undefined) | – | – | – | – | –
CC(C)C(=O)Nc1nnc(SCC(=O)NCc2ccco2)s1 | – | – | – | – | –
O=[N+]([O-])c1ccc(N/N=C/c2c[nH]c3ccccc23)cc1 | – | – | – | · | –
COc1ccc(CCN(Cc2nc3ccccc3c(=O)[nH]2)C(=O)C2CC2)cc1 | – | – | – | – | –
O=C(CC1NCCNC1=O)Nc1cccc([N+](=O)[O-])c1 (centres undefined) | – | – | 58 | – | –
COc1ccc(C(=O)NNC(=O)c2ccncc2)cc1 | – | – | – | 60.8 | –
Cc1ccccc1CN1C[C@@H]2C[C@@H](c3cnc(N4CCOCC4)s3)N3CCC[C@@]23C1=O | – | – | – | – | –
